# LmPK inhibitor = qHTS Assay for Inhibitors of Leishmania Mexicana Pyruvate Kinase (LmPK); Q27686; purified LmPK, Kinase-Glo ATP luminescence, 1 h; Potency, µM (highest dose often 57.5 µM), usual class: inhibitors; 290,000 tested, 0.37% active
# Target sequence (Q27686 whole entry, looked up): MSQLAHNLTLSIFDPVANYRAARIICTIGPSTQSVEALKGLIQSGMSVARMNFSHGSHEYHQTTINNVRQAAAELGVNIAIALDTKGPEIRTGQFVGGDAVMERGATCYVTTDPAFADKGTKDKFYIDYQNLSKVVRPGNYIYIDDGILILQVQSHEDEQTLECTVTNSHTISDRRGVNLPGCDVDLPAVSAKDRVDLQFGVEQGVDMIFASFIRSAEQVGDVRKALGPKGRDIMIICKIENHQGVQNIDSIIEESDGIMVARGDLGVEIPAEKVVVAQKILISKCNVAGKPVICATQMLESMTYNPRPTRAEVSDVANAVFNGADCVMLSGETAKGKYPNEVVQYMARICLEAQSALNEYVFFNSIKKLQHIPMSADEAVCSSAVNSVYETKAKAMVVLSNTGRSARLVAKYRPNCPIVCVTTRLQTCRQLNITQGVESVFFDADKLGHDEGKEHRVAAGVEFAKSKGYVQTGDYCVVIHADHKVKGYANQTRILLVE
#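 In 50 mM imidazole pH 7.2 with 7 mM MgCl2, LmPK (0.1 nM) turned over PEP (0.5 mM) and ADP (0.1 mM) for 1 h at room temperature. Luciferase read-out of ATP.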
# Sm TGR block = qHTS Assay for the Inhibitors of Schistosoma Mansoni Peroxiredoxins; 360,000 tested, 3% active; purified TGR, DTNB reduction, TNB absorbance 405 nm; Potency, µM (highest dose often 114 µM), usual class: inhibitors; Schistosoma mansoni thioredoxin glutathione reductase (TGR), Q962Y6; also: nearly all actives have a fitted effect of over 60% in size
#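 First, TGR (20 nM dispensed) and NADPH were mixed with compound. Second, a 15 min room-temperature incubation followed. Third, further NADPH and then DTNB were added to start the reaction. Finally, TNB absorbance was monitored kinetically.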
# AMA1 RON2 block = qHTS for Inhibitors of AMA1-RON; Towards Development of Antimalarial Drug Lead: Primary Screen; Potency, µM (titrated, usually from 58.2 µM), hits mostly inhibitors; 360,000 tested, 0.2% active; AlphaScreen AMA1-biotinylated RON2 peptide binding; also: nearly all actives have a fitted effect of over 45% in size
#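 AMA1 (3D7) with his tag at 25 nM final met compounds first, then biotinylated RON2 peptide at 25 nM; detection used donor plus acceptor beads, 10 µg/mL apiece, read by AlphaScreen after 30 min at room temperature.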
# RE007 growth inh = qHTS Assay for Inhibitors of the HIV-1 protein Vpr; S. pombe RE007 Vpr strain, BacTiter-Glo ATP luminescence, 24 h; Potency, µM (highest dose often 92.2 µM), actives largely listed as inhibitors; 360,000 tested, 0.21% active; active = well fitted falling curve with a large enough effect; inconclusive = small, poorly fitted or top-dose-only effect; inactive = no such curve, though single readings can be large or run the other way; also: nearly all actives have a fitted effect of over 50% in size
#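 Fission yeast strain RE007, carrying one chromosomally integrated HIV-1 vpr copy, was seeded at OD 0.01 in PMG+AL medium with 23 nL pinned compound. After 24 h at 30 °C and 99% humidity, viability was read by BacTiter-Glo luminescence.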
# Tb PYK inh = qHTS of Trypanosoma Brucei Inhibitors | pyruvate kinase (Trypanosoma brucei), Q57TT1 | TbPYK enzyme, Kinase-Glo Plus ATP luminescence, 45 min | Potency, µM (series often up to 76.8 µM), most hits filed as inhibitors | 410,000 tested, 0.12% active; also: nearly all actives have a fitted effect of over 50% in size
#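 ADP (130 uM final) triggers the TbPYK reaction after compound addition; incubation is 45 min at room temperature. Kinase-Glo Plus is then added and luminescence imaged. Normalized data are fitted to concentration-effect curves.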
# A number is an active result; – = inactive; ? = inconclusive; · = no result given; ! = not active in a repeat; [ ] = another dose, or the depositor's remark. In the library only some 3.2% were active in any assay of this set; here they are far more common. Unless noted, calls follow the shape of the dose curve; as a rule, active = well fitted curve in the direction sought with a large enough effect; inconclusive = small, poorly fitted or top-dose-only effect, or another doubt; inactive = no such curve, though single readings can be large; an effect the other way counts as inactive or inconclusive.
SMILES,LmPK inhibitor,Sm TGR block,AMA1 RON2 block,RE007 growth inh,Tb PYK inh
CC(=O)c1ccc(-n2c(CCC(=O)O)ccc2-c2cccs2)cc1,–,0.89µM,–,–,?
CC1(C)CC(NCc2ccccc2)=CC(=S)N1,·,·,–,–,–
Cn1nnnc1SCC(=O)Nc1ccc(Br)cc1Cl,–,28µM,–,–,–
COc1cccc(CNC(=O)CSC2=Nc3ccccc3N=C(c3ccc(F)cc3)C2)c1,·,–,·,·,–
CN(Cc1ccco1)S(=O)(=O)c1nnc(NC(=O)c2ccccc2Cl)s1,–,11µM!,–,–,–
CC(C)CCNC(=S)Nc1ccccn1,–,45µM,–,–,?
CCC(C(=O)Nc1cc(C)ccc1OC)n1nnc(C(=O)OC)c1C(=O)OC (stereo not drawn),·,–,·,·,–
COCCn1c(SCC(=O)c2ccc(Cl)cc2)nnc1C(C)C,–,40µM,–,–,?
Cc1ccc(/C=C/C(=O)N2CCN(S(=O)(=O)c3cccs3)CC2)o1,–,8.9µM,–,–,–
COc1ccc2ccccc2c1/C=N/O,–,–,–,–,–
Cc1ccc(CNC(=O)c2cn(C)c3ccc(S(=O)(=O)N(C)C4CCCCC4)cc3c2=O)cc1,·,–,·,·,–
Cc1ccc(S(=O)(=O)Nc2cc(C)c(O)c(S(=O)(=O)c3ccc(C)cc3)c2)cc1,–,44.7µM,–,–,–
COC(=O)C1=C(C)NC(=S)NC1c1ccc(-c2cccc(Cl)c2)o1 (stereo not drawn),–,8.9µM,–,–,–
CN(C)S(=O)(=O)c1cccc(C(=O)C2=C3SC=C(c4ccccc4)N3CC2)c1,–,4.47µM,–,–,–
Cc1ccc(CNC(=O)C(=O)NCC(c2cccs2)S(=O)(=O)c2ccc(C)cc2)cc1 (stereo not drawn),·,?,·,·,–
O=C(Nc1ccc(N2CCCCC2)cc1)c1ccccc1,3.5µM,–,–,?,–
CCOc1ccc(NC(=O)Nc2cccnc2)cc1,25µM,–,–,?,–
CN(C)c1ccc(CNC(=O)C2CCN(c3nnc(-n4cccc4)s3)CC2)cc1,·,–,·,·,–
CC(=O)NCc1ccc(C(=O)CCl)s1,–,14µM,–,–,–
Cc1ccc2nc(N3C(=O)C(O)=C(C(=O)c4ccc(C)o4)C3c3ccco3)sc2c1 (stereo not drawn),·,?,–,–,–
Cc1ccc2oc(-c3cc(NC(=O)CC(C)C)ccc3Cl)nc2c1,·,–,·,·,–
O=C(CCl)N1c2ccccc2CCc2ccccc21,–,11µM,·,·,·
COCCCN1C(=O)C2C(C(=O)Nc3cc(C)cc(C)c3)C3C=CC2(O3)C1C(=O)NC1CCCCC1 (stereo not drawn),–,39.8µM,–,–,–
COc1cccc(NC(=O)c2nc(SC)ncc2Cl)c1,–,–,–,–,–
O=C(CSc1ncnc2c1oc1ccccc12)NCc1ccco1,–,28µM,–,–,–
SMILES,LmPK inhibitor,Sm TGR block,AMA1 RON2 block,RE007 growth inh,Tb PYK inh
O=C(NCc1ccccc1)C(=O)Nc1ccc2nc3n(c(=O)c2c1)CCCCC3,·,–,·,·,–
Cn1c(=O)c(C(=O)COC(=O)c2cc(C(F)(F)F)nc3c(C(F)(F)F)cccc23)c(N)n(CC2CC2)c1=O,–,–,·,·,·
CC1(C)C(C(=O)O)N2C(=O)CC2S1(=O)=O (stereo not drawn),·,·,·,·,–
Cc1ccc(O)c2ncccc12,·,·,·,·,–
CCOC(=O)C1=C(C)NC(C)=C(C(=O)OCC)C1c1cn(-c2ccccc2)nc1-c1ccco1,–,–,–,–,–
CC(=O)OCCCNc1cc(Sc2ccc(C)cc2)c2nonc2c1[N+](=O)[O-],–,8.91µM,–,–,–
O=C(c1ccco1)N1CCN(C(=O)c2cc(-c3ccccn3)nc3ccc(Cl)cc23)CC1,–,7.94µM,–,–,?
CC(=O)Nc1ccc(N2CCN(Cc3ccccc3)CC2)cc1,–,–,–,–,–
c1ccc(C2=NN(c3ccccc3)CC2)cc1,–,5µM,–,–,–
CCCCCC(=O)N/N=C/c1ccc([N+](=O)[O-])o1,–,40µM,–,–,–
CCOP(=O)(OCC)C(C)(C)NC(=O)c1cc([N+](=O)[O-])cc([N+](=O)[O-])c1,–,–,–,–,–
O=C(Nc1cc(-c2nc3ccccc3o2)ccc1Cl)c1ccc(Br)o1,·,?,·,·,–
COc1cc(-c2nc(-c3ccccc3)c(-c3ccc(Br)cc3)[nH]2)cc(OC)c1O,·,–,·,·,–
COc1cc(/C=C2\CCCc3c2nc2ccccc2c3C(=O)O)cc(OC)c1O,–,20µM,–,–,?
